Bioassay records (PubChem BioAssay)
TDP1 block – TDP1 (human) enzyme inhibition | recombinant TDP1, AlphaScreen DNA substrate cleavage | Potency, µM (top dose mostly 130 µM), for inactives: at the top dose activity change, negative = inhibition, usual class: inhibitors | 350,000 compounds, 0.28% hits; also: potency is read from the fitted curve at half-maximal effect; nearly all actives have a fitted effect of over 40% in size
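Recombinant human Tdp1 (E. coli-expressed, 1 nM final) preincubated with compounds 15 min at room temperature, then 5'-biotin/3'-phosphotyrosine-FITC DNA substrate (15 nM final) added for 5 min. AlphaScreen beads (10 ug/ml final) added 10 min; cleavage lowers signal.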
DT40 TDP1 no CPT – qHTS for Inhibitors of human tyrosyl-DNA phosphodiesterase 1 (TDP1): qHTS in cells in absence of CPT; DT40 Tdp1-/- hTDP1 cells, no CPT, ATP luminescence, 48 h; Potency, µM (top dose mostly 46.2 µM), without a hit: at the top dose activity change, negative = growth inhibition, actives largely listed as inhibitors; 420,000 compounds, 15% hits; also: potency is read from the fitted curve at half-maximal effect; nearly all actives have a fitted effect of over 55% in size
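Camptothecin absent (DMSO only). Human TDP1-complemented DT40 knockout cells, 400 cells/well, 37 °C for minimum 48 hr; ATP measured via CellTiter-Glo, 30 min dark incubation, luminescence.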
Six1-Eya2 inh – Six1/Eya2 interaction inhibition; AlphaScreen GST-Six1/His-Eya2 binding, biochemical; active compounds read low; activity change, % (test concentration not listed); 360,000 compounds, 0.56% hits; in the data active = activity change below about -65%; inconclusive = mostly about -30% to -63%
Target sequence (O00167 whole entry, looked up): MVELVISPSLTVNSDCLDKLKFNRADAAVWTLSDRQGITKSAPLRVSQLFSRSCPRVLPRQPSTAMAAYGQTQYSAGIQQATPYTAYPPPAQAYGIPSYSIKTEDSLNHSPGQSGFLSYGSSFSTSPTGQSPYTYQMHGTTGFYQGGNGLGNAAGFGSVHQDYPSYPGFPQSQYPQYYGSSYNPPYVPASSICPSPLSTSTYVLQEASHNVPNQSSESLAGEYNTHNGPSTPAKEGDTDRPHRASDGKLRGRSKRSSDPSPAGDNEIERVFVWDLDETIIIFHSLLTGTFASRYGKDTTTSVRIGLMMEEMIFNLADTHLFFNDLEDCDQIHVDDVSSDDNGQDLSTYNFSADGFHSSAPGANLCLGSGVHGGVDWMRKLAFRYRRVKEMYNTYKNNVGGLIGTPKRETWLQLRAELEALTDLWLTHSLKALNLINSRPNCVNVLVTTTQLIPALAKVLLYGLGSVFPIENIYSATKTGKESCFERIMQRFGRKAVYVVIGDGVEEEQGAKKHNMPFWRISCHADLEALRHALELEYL
Target sequence (Q15475 whole entry, looked up): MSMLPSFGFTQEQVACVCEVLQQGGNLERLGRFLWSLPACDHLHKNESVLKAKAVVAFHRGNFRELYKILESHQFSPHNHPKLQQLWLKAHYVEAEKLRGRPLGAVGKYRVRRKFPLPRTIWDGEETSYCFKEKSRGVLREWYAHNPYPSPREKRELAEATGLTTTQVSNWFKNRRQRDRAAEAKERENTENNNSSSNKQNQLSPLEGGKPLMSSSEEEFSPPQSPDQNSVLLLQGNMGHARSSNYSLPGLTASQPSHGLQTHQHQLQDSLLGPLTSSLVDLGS
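GST-Six1 + His-Eya2 (5X stock: 250/500 nM); Tris pH 8.0, 300 mM NaCl, 0.05% BSA, 0.02% Tween 20; GSH donor/Ni acceptor beads; 1 h 37 °C dark; AlphaScreen readout.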
IL1B secr inh – inflammasome signaling inhibition, IL-1 beta readout | 360,000 compounds, 4.7% hits | AID 743279 | activity change, % at 57.5 µM | THP-1 LPS/ATP IL-1B secretion, AlphaLISA, 16 h; active compounds read low; in the data active = activity change below about -50%; inconclusive = mostly about -30% to -49%
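THP-1 cells pretreated 1 hr with compounds (up to 57.5 uM final), then stimulated with LPS (250 ng/mL final) plus ATP (1.25 mM final); secreted IL-1B measured by AlphaLISA after 16 hr, decreased signal indicating inhibition.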
TDP1 cell CPT – growth inhibition of DT40 Tdp1-/-;hTDP1 cells with camptothecin (screen for TDP1 inhibitors) | chicken DT40 Tdp1-/-;hTDP1 cells + 20 nM CPT, ATP luminescence, 48 h | AID 686979 | 420,000 compounds, 12% hits | Potency, µM (doses to about 46.2 µM), inactives show at the highest dose activity change, negative = growth inhibition, usual class: inhibitors; also: potency is read from the fitted curve at half-maximal effect; nearly all actives have a fitted effect of over 55% in size
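Cell growth measured by CellTiter-Glo luminescence after a minimum 48 h, 37 C compound exposure with 20 nM CPT in Tdp1-knockout DT40 cells stably expressing hTDP1, seeded 400/well; qHTS titration format.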
CtBP-E1A blk – blocks the CtBP interaction with E1A. AlphaScreen GST-E1A/His-CtBP binding, 1536-well; active compounds read low. activity change, % (no concentration beside the values). 340,000 compounds, 0.49% hits. AID 651724; in the data active = activity change below about -65%; inconclusive = mostly about -30% to -63%
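Steps: dispense buffer (Tris pH 8.0, NaCl 300 mM, TCEP 1 mM, BSA, Tween 20); add 5X protein mix (GST-E1A, His-CtBP, 125 nM each); pin 23 nL compound; 2 h at 37 °C, dark; add 5X beads (50 ug/mL); 1 h; read.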
The depositor's hits bear a star; ? = inconclusive; . = no result shown; [ ] = dose if it differs, or a comment. This is a sample that favours compounds with a hit; in the whole collection about 18% have one here. Unless noted, calls follow the shape of the dose curve; as a rule, active = well fitted curve in the direction sought with a large enough effect; inconclusive = small, poorly fitted or top-dose-only effect, or another doubt; inactive = no such curve, though single readings can be large; an effect the other way counts as inactive or inconclusive. % is scaled to controls: 0 for no effect and ±100 for the full control effect.

SMILES | TDP1 block | DT40 TDP1 no CPT | Six1-Eya2 inh | IL1B secr inh | TDP1 cell CPT | CtBP-E1A blk
O=C(C[C@@H]1C/C=C/CC[C@@H](Cc2ccc(F)cc2)C(=O)O[C@H](c2ccccc2)CNC1=O)NCCO | 0.8% | ? | -5.4 | 24.2 | ? | -0.4
CCN(CC)S(=O)(=O)c1ccc(N2CCOCC2)c(NC(=O)c2cccc3c(=O)c(C)c(-c4ccccc4)oc23)c1 | . | 9.2µM* | -9.5 | -24.8 | 5.8µM* | .
CCC(C)c1ccccc1NC(=O)COC(=O)c1ccc2[nH]c3c(c2c1)CCCC3 (configuration not stated) | 7.1% | 18.4µM* | -20.7 | -10.6 | 16.4µM* | -13.4
CCCCCNC(=O)c1cc(S(=O)(=O)N2CCCCC2)ccc1F | -4.4% | -12.2% | 2.0 | 9.0 | 2.6% | 6.5
CCOC(=O)C1(C(=O)OCC)COC(=O)C1CN1Cc2cc3ccccc3nc2C1 (configuration not stated) | . | 9.2µM* | -7.1 | 0.0 | 10.3µM* | -14.1
CCOC(=O)c1sc2cc([N+](=O)[O-])cc(SCC(=O)OC)c2c1N | 10.1% | -29.1% | ? | -0.6 | -1.8% | ?
C[C@@H]1CCCN1[C@@H]1CS(=O)(=O)N[C@H]1COCc1ccccc1 | . | -11.7% | -0.3 | 44.4 | -1.5% | 0.5
Cc1cccc(Nc2ncnc(N)c2[N+](=O)[O-])n1 | 2.7% | 16.4µM* | -11.4 | -14.4 | 9.2µM* | -25.3
CCc1nc2ccc(C(=O)Nc3cccc(NS(C)(=O)=O)c3)cn2c1N(CC)Cc1cccc(Br)c1 | . | 16.4µM* | -18.2 | -70.4* | ? | -9.9
CN1CCN(/N=C/c2c3ccccc3c(Cl)c3ccccc23)CC1 | 10.0% | ? | ? | -74.0* | ? | 0.0
CCOC(=O)C1=C(COC(=O)CCS(=O)(=O)c2ccc(C)cc2)NC(=O)NC1C (configuration not stated) | -1.1% | -23.9% | 1.0 | -80.1* | ? | -24.7
Cc1ccc(-c2cn3nc(-c4ccccc4)c(-c4ccccc4)nc3n2)cc1 | . | ? | -2.2 | -74.4* | ? | 9.0
O=C(c1ccc2c3c(cccc13)CC2)C1CCCN(C(=O)c2cc[n+]([O-])cc2)C1 (configuration not stated) | 6.2% | 0.2% | -0.6 | -16.6 | 2.0% | -1.8
COC(=O)c1c(Oc2ccc(C(C)=O)cc2)nnc(-c2ccccc2)c1-c1ccccc1 | 6.1% | ? | . | . | 18.4µM* | .
COC(=O)[C@@H](NS(=O)(=O)c1ccc(F)cc1Br)C(C)C | . | -9.8% | -7.4 | 40.7 | -13.3% | -10.9
O=C(NCCc1ccccc1C(F)(F)F)c1cc(COc2ccccc2)on1 | . | 16.4µM* | 11.3 | -5.0 | 16.4µM* | 9.2
Cc1cc2oc(C(=O)N(Cc3ccccc3F)C3CCS(=O)(=O)C3)c(C)c2cc1Cl (configuration not stated) | 8.6% | 16.4µM* | . | . | ? | .
COc1ccc(-c2onc(C)c2-c2cnn(-c3ccccc3)c2)c(O)c1 | 5.0% | 20.6µM* | -4.7 | -17.6 | ? | -5.8
CCCc1cc(NCC2CCCO2)n2c(nc3ccccc32)c1C#N (configuration not stated) | -5.1% | 23.1µM* | 4.0 | -4.2 | 18.4µM* | -4.4
C/C(CC(=O)Nc1cc(C)ccn1)=N\NC(=O)c1ccccc1C | 3.0% | -11.0% | 5.1 | -12.4 | 2.5% | 0.0
COc1ccc(NC(=O)C2CCCN(c3ncnc4onc(-c5ccc(F)cc5)c34)C2)cc1 (configuration not stated) | 2.0% | ? | -0.2 | 0.1 | ? | .
COc1ccc2c(=O)c(-c3ccc(C)cc3)c(-c3ccccc3)oc2c1 | -1.7%[56.1 µM] | 7.31µM* | 7.7 | 0.0 | 11.6µM* | -10.8
CCO[C@H]1OC(C(=O)NC2CC2)=C[C@@H](C2CCCCC2)[C@@H]1CCCO | -1.2% | 23.1µM* | 1.8 | 8.1 | 20.6µM* | 2.5
Cc1ccc(NC(=O)c2cc3ccccc3cc2O)cc1 | . | ? | 11.1 | -9.2 | 16.4µM* | 8.2
COc1ccccc1CCC(=O)Nc1ncc(C)s1 | . | ? | 2.6 | 0.0 | 10.3µM* | -2.8
SMILES | TDP1 block | DT40 TDP1 no CPT | Six1-Eya2 inh | IL1B secr inh | TDP1 cell CPT | CtBP-E1A blk
O=C(COC(=O)c1ncc(Cl)c(Cl)c1Cl)Nc1cccnc1Cl | -5.9% | 7.5% | 6.9 | -56.0* | -12.4% | -1.9
COc1cccc(CN(C)C(=O)CCN(c2ccccc2)S(=O)(=O)c2ccc(C)cc2)c1OC | 1.0% | 16.4µM* | 0.5 | -10.4 | 25.9µM* | -6.9
C/C(=N/Nc1ccc([N+](=O)[O-])cc1)c1ccc(C)cc1C | -2.6% | -102.3% | 1.3 | -80.8* | -102.3% | 10.1
CN(Cc1ccccc1)CC(O)COc1ccc(CNCc2ccc(Cl)s2)cc1 (configuration not stated) | 3.0% | 16.4µM* | -11.8 | -80.1* | ? | -5.3
O=C(Cc1cccs1)Nc1ccc(-c2nc3ccccc3[nH]2)cc1 | -7.8% | 20.6µM* | -0.8 | -52.9* | ? | -2.4
CCOc1ccc(NCc2cc3cc(OC)ccc3[nH]c2=O)cc1 | 7.5% | 20.6µM* | 4.6 | 44.6 | 5.8µM* | -20.3
CC(=O)Nc1cc(-c2ccccc2N(C)C)cn2c(-c3ccc(S(C)(=O)=O)cc3)cnc12 | . | 18.4µM* | -6.3 | -11.8 | ? | -4.0
CCC/C=C/c1ccc(CN2C(C(C)C)C(=O)N(Cc3cn(Cc4ccco4)nn3)CCS2(=O)=O)cc1 (configuration not stated) | . | 23.1µM* | -20.2 | ? | ? | ?
O=C(O)CCC(=O)Nc1ccc(Br)cc1C(=O)c1ccc(Cl)cc1 | 4.8% | 5.8% | 0.5 | 8.0 | -0.6% | -4.3
O=C(NCCCn1ccnc1)c1ccc(F)cc1 | . | 4.1% | 2.4 | 6.2 | -2.1% | 0.5
CCc1nnc(NC(=O)C2CCCN(S(=O)(=O)c3ccc(OC)cc3)C2)s1 (configuration not stated) | -2.8% | ? | 8.1 | 13.2 | -29.7% | -19.2
COc1ccc(NS(=O)(=O)c2cccc(C(=O)NNC(=O)c3ccc(Br)o3)c2)cc1 | -3.7% | 5.8µM* | -11.2 | -12.6 | -53.1% | 3.9
CNc1nc(C)nc(-n2nc(C)cc2C)n1 | -2.2% | -3.7% | -4.1 | -1.3 | -9.0% | 2.7
COC(=O)C1=CN(Cc2ccccc2)C=C(C(=O)OC)C1c1ccc(OC)c(OC)c1 | . | ? | -0.7 | 6.0 | ? | .
C[C@H](NC(=O)c1[nH]cnc1C(=O)N[C@@H](C)CO)c1ccccc1 | . | 4.1% | 2.6 | 3.1 | 6.3% | 0.0
O=C(COC(=O)/C=C/c1cccc([N+](=O)[O-])c1)Nc1ccc(Cl)cn1 | 0.0%[56.1 µM] | 9.6% | -1.5 | 3.2 | 2.1% | -15.0
CCOC(=O)C1=C(O)CSC1=Nc1ccc(Cl)cc1 | 2.1% | -3.4% | -3.8 | -5.6 | ? | -14.4
CSc1ccc(/C=C(\C#N)C(=O)NC2CCCCC2)cc1 | 2.3% | 20.6µM* | 6.6 | -4.8 | ? | -3.8
CCN(c1ccccc1)S(=O)(=O)c1ccc(C(=O)N(CCCN(C)C)c2nc3c(C)cccc3s2)cc1 | 8.4% | ? | -29.1 | -70.6* | ? | ?
